According to PubChem BioAssay (EPA / NIEHS):
Values joined by “and” are separate entries in the source; they are usually repeats but may differ in a detail not shown here. Equal values may be shown once. Results filed as inconclusive are left out. Where a structure was tested more than once in an assay, its records may differ in their call. Active and inactive are the calls of the source. The calls were made as follows: active = hit-call score of the fitted dose curve at least 0.9, where 1 is the maximum; inconclusive = response in the unintended direction; inactive = score below 0.9.

Test system: not listed separately
Test: TOX21_p53_BLA_p3_viability: Viability Assessment in the Tox21 HCT-116 p53 Agonism Beta-lactamase Assay, Phase 3 (AID 2283593);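 also: cells exposed to compound for 16 h before reading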
Method in brief: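 HCT116 cells, 4000/well, dosed 5 h after plating by pin transfer (217-fold dilution from DMSO stock) and incubated 16 h at 37C, 5% CO2. Viability read as ATP luminescence with CellTiter-Glo after 30 min at room temperature.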

Structure (SMILES)	outcome	AC50
CCC(COC(=O)CCS)(COC(=O)CCS)COC(=O)CCS	inactive	–
CC1COc2ccccc2N1 (configuration not stated)	inactive	–
CCCCCCCCCCCCC(=O)O	inactive	–
OCCN1C[C@H](O)[C@@H](O)[C@H](O)[C@H]1CO	inactive	–
Cc1ccc(NC(=O)N(C)C)cc1NC(=O)N(C)C	inactive	–
OCCN1CCN(CCCN2c3ccccc3C=Cc3ccccc32)CC1	inactive	–
NC(=O)CCCCC(N)=O	inactive	–
CCCC(=O)OC[C@@H](OC(=O)CCC)[C@@H](OC(=O)CCC)[C@H](Cn1c2nc(=O)[nH]c(=O)c-2nc2cc(C)c(C)cc21)OC(=O)CCC	inactive	–
Oc1cccc(-c2c3nc(c(-c4cccc(O)c4)c4ccc([nH]4)c(-c4cccc(O)c4)c4nc(c(-c5cccc(O)c5)c5ccc2[nH]5)CC4)C=C3)c1	inactive	35.7 µM (active)
CCOC(=O)[C@H](CCc1ccccc1)N[C@@H](C)C(=O)N1Cc2ccccc2C[C@H]1C(=O)O	inactive	–
CCCCCCCN(CC)CCCC(O)c1ccc(NS(C)(=O)=O)cc1 (configuration not stated)	inactive	–
NCCS	inactive	–
O=C(O)CONC(=O)c1ccccc1	inactive	–
COc1cc2nc(N3CCN(C(=O)C4COc5ccccc5O4)CC3)nc(N)c2cc1OC (configuration not stated)	inactive	–
CC(=O)OC[C@H]1O[C@@H](O[C@H]2[C@H](O)[C@@H](OC(=O)c3ccccc3C(=O)O)[C@H](O)O[C@@H]2COC(C)=O)[C@H](O)[C@@H](OC(=O)c2ccccc2C(=O)O)[C@@H]1O	inactive	–
CC(C)N=c1cc2n(-c3ccc(Cl)cc3)c3ccccc3nc-2cc1Nc1ccc(Cl)cc1	inactive	–
Cc1cccc(C)c1NC(=O)c1cc(S(N)(=O)=O)c(Cl)cc1O	inactive	–
CC(C)C(=O)OC(=O)C(C)C	inactive	–
CC(C)(C)CC(C)(C)c1cc(Cc2cc(C(C)(C)CC(C)(C)C)cc(-n3nc4ccccc4n3)c2O)c(O)c(-n2nc3ccccc3n2)c1	inactive	–
CCC(C)C(C(=O)OCC[N+](C)(CC)CC)c1ccccc1 (configuration not stated)	inactive	–
CC(C)(C)NC[C@H](O)COc1cccc2c1CCCC2=O	inactive	–
CN1CCN(CC(=O)N2c3ccccc3C(=O)Nc3cccnc32)CC1	inactive	–
CN1CCN(CCCN2c3ccccc3Sc3ccc(C(F)(F)F)cc32)CC1	inactive	–
CCNC(=O)/C=C/c1cccc(Br)c1	inactive	–

Molecular target: Cellular tumor antigen p53 (Homo sapiens) (UniProt P04637)
Test: TOX21_p53_BLA_p3_ratio: Tox21 HCT-116 p53 Agonism Beta-lactamase Assay, Ratio, Phase 3 (AID 2283596)
Method in brief: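 HCT116 p53-bla cells (4000/well) given compound in DMSO (217-fold dilution) after 5 h, incubated 16 h at 37C. CCF4-AM substrate 2 h at room temperature; 460/530 nm emission ratio, gain fitted against DMSO.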

Sequence of Cellular tumor antigen p53 (Homo sapiens) (P04637 whole entry, looked up): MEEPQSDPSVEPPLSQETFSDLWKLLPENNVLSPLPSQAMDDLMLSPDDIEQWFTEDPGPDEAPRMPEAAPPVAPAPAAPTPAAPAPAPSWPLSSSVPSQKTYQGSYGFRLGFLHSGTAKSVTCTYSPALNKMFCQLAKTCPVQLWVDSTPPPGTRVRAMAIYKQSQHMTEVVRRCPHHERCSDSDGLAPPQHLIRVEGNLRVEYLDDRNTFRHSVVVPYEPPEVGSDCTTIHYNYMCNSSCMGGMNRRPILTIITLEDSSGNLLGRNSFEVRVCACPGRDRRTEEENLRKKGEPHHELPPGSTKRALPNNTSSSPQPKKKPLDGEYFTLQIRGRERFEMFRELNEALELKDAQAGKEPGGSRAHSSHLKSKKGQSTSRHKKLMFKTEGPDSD

Structure (SMILES)	AC50	outcome
CCC(COC(=O)CCS)(COC(=O)CCS)COC(=O)CCS	72.1 µM (active)	–
CC1COc2ccccc2N1 (configuration not stated)	–	inactive
CCCCCCCCCCCCC(=O)O	–	inactive
OCCN1C[C@H](O)[C@@H](O)[C@H](O)[C@H]1CO	–	inactive
Cc1ccc(NC(=O)N(C)C)cc1NC(=O)N(C)C	–	inactive
OCCN1CCN(CCCN2c3ccccc3C=Cc3ccccc32)CC1	–	inactive
NC(=O)CCCCC(N)=O	–	inactive
CCCC(=O)OC[C@@H](OC(=O)CCC)[C@@H](OC(=O)CCC)[C@H](Cn1c2nc(=O)[nH]c(=O)c-2nc2cc(C)c(C)cc21)OC(=O)CCC	–	inactive
Oc1cccc(-c2c3nc(c(-c4cccc(O)c4)c4ccc([nH]4)c(-c4cccc(O)c4)c4nc(c(-c5cccc(O)c5)c5ccc2[nH]5)CC4)C=C3)c1	37.4 µM (active)	inactive
CCOC(=O)[C@H](CCc1ccccc1)N[C@@H](C)C(=O)N1Cc2ccccc2C[C@H]1C(=O)O	–	inactive
CCCCCCCN(CC)CCCC(O)c1ccc(NS(C)(=O)=O)cc1 (configuration not stated)	–	inactive
NCCS	–	inactive
O=C(O)CONC(=O)c1ccccc1	–	inactive
COc1cc2nc(N3CCN(C(=O)C4COc5ccccc5O4)CC3)nc(N)c2cc1OC (configuration not stated)	–	inactive
CC(=O)OC[C@H]1O[C@@H](O[C@H]2[C@H](O)[C@@H](OC(=O)c3ccccc3C(=O)O)[C@H](O)O[C@@H]2COC(C)=O)[C@H](O)[C@@H](OC(=O)c2ccccc2C(=O)O)[C@@H]1O	–	inactive
CC(C)N=c1cc2n(-c3ccc(Cl)cc3)c3ccccc3nc-2cc1Nc1ccc(Cl)cc1	–	inactive
CC(C)C(=O)OC(=O)C(C)C	–	inactive
CC(C)(C)CC(C)(C)c1cc(Cc2cc(C(C)(C)CC(C)(C)C)cc(-n3nc4ccccc4n3)c2O)c(O)c(-n2nc3ccccc3n2)c1	–	inactive
CCC(C)C(C(=O)OCC[N+](C)(CC)CC)c1ccccc1 (configuration not stated)	–	inactive
CC(C)(C)NC[C@H](O)COc1cccc2c1CCCC2=O	–	inactive
CN1CCN(CC(=O)N2c3ccccc3C(=O)Nc3cccnc32)CC1	–	inactive
CN1CCN(CCCN2c3ccccc3Sc3ccc(C(F)(F)F)cc32)CC1	–	inactive
CCNC(=O)/C=C/c1cccc(Br)c1	–	inactive

Test system: not listed separately
Test: TOX21_p53_BLA_p4_viability: Viability Assessment in the Tox21 HCT-116 p53 Agonism Beta-lactamase Assay, Phase 4 (AID 2283597);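 also: hits lower the luminescence signal meaning cytotoxicity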
Method in brief: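 Luminescent ATP readout (CellTiter-Glo, 30 min, room temperature) in the same wells as the p53 bla ratio. HCT116 cells were treated for 16 h at 37C with DMSO-dissolved compounds.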

Structure (SMILES)	outcome	AC50
CC1COc2ccccc2N1 (configuration not stated)	inactive	–
CCCCCCCCCCCCC(=O)O	inactive	–
OCCN1C[C@H](O)[C@@H](O)[C@H](O)[C@H]1CO	inactive	–
Cc1ccc(NC(=O)N(C)C)cc1NC(=O)N(C)C	inactive	–
OCCN1CCN(CCCN2c3ccccc3C=Cc3ccccc32)CC1	inactive	28.1 µM (active)
NC(=O)CCCCC(N)=O	inactive	–
CCCC(=O)OC[C@@H](OC(=O)CCC)[C@@H](OC(=O)CCC)[C@H](Cn1c2nc(=O)[nH]c(=O)c-2nc2cc(C)c(C)cc21)OC(=O)CCC	inactive	–
Oc1cccc(-c2c3nc(c(-c4cccc(O)c4)c4ccc([nH]4)c(-c4cccc(O)c4)c4nc(c(-c5cccc(O)c5)c5ccc2[nH]5)CC4)C=C3)c1	–	17 µM (active) and 33.2 µM (active)
CCOC(=O)[C@H](CCc1ccccc1)N[C@@H](C)C(=O)N1Cc2ccccc2C[C@H]1C(=O)O	inactive	–
CCCCCCCN(CC)CCCC(O)c1ccc(NS(C)(=O)=O)cc1 (configuration not stated)	inactive	–
NCCS	inactive	–
O=C(O)CONC(=O)c1ccccc1	inactive	–
COc1cc2nc(N3CCN(C(=O)C4COc5ccccc5O4)CC3)nc(N)c2cc1OC (configuration not stated)	inactive	–
CC(=O)OC[C@H]1O[C@@H](O[C@H]2[C@H](O)[C@@H](OC(=O)c3ccccc3C(=O)O)[C@H](O)O[C@@H]2COC(C)=O)[C@H](O)[C@@H](OC(=O)c2ccccc2C(=O)O)[C@@H]1O	inactive	–
CC(C)N=c1cc2n(-c3ccc(Cl)cc3)c3ccccc3nc-2cc1Nc1ccc(Cl)cc1	inactive	–
CC(C)C(=O)OC(=O)C(C)C	inactive	–
CC(C)(C)CC(C)(C)c1cc(Cc2cc(C(C)(C)CC(C)(C)C)cc(-n3nc4ccccc4n3)c2O)c(O)c(-n2nc3ccccc3n2)c1	inactive	–
CCC(C)C(C(=O)OCC[N+](C)(CC)CC)c1ccccc1 (configuration not stated)	inactive	–
CC(C)(C)NC[C@H](O)COc1cccc2c1CCCC2=O	inactive	–
CN1CCN(CC(=O)N2c3ccccc3C(=O)Nc3cccnc32)CC1	inactive	–
CN1CCN(CCCN2c3ccccc3Sc3ccc(C(F)(F)F)cc32)CC1	–	33.9 µM (active)
CCNC(=O)/C=C/c1cccc(Br)c1	inactive	–
